Assay results as given in PubChem BioAssay (Tox21).
Records with an inconclusive call do not appear. Calls of active or inactive are those of the source. Unless noted, the call rests on the fitted dose curve; in most records, active means well fitted curve in the direction sought with a large enough effect in the repeat runs; inconclusive means weak or mixed curves; inactive means no such curve, though single readings can be large; an effect the other way counts as inactive or inconclusive.

Assays:
[1] = qHTS assay for small molecule agonists of the p53 signaling pathway (AID 651631; calls by dose curve; further: nearly all actives have a fitted effect of over 15% in size)
How it was run: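 Read-out is beta-lactamase FRET fluorescence measured 2 h after substrate addition at room temperature, in HCT-116 cells with a p53 response element-driven reporter exposed to compounds for 16 h at 37 °C.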

[2] = qHTS assay for small molecules that induce genotoxicity in human embryonic kidney cells expressing luciferase-tagged ATAD5 (AID 651632); further: nearly all actives have a fitted effect of over 15% in size
How it was run: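 Quantitative HTS in HEK293T expressing luciferase-tagged ATAD5, whose levels rise upon DNA damage. Exposure ran 16 hr at 37C and 5% CO2, with luminescence read 30 min after Amplite addition at room temperature.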

[3] = qHTS assay for small molecule agonists of the p53 signaling pathway - cell viability (AID 651633; calls by dose curve;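 further: p53RE-bla HCT reporter cells with a stable beta-lactamase p53 reporter; series mostly up to about 83 µM; nearly all actives have a fitted effect of over 30% in size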)
How it was run: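 p53RE-bla cells were treated with compound for 16 hours at 37 C. Cytotoxicity was then measured as CellTiter-Glo luminescence after 30 min at room temperature.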

[4] = qHTS assay for small molecules that induce genotoxicity in human embryonic kidney cells expressing luciferase-tagged ATAD5 - cell viability (AID 651634; calls by dose curve; further: nearly all actives have a fitted effect of over 25% in size)
How it was run: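 After 15.5 hr incubation with compound at 37C, 5% CO2, HEK293T ATAD5-luciferase cells received CellTiter-Fluor reagent; fluorescence intensity was quantified following 30 min at 37C.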

[5] = qHTS assay for small molecule disruptors of the mitochondrial membrane potential - cell viability (AID 720634; calls by dose curve;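 further: human HepG2 liver cancer cells; series mostly up to about 83 µM; nearly all actives have a fitted effect of over 20% in size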)
How it was run: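 ATP-based luminescent viability readout (CellTiter-Glo, 30 min, room temperature) in HepG2 cells multiplexed with the m-MPI membrane potential dye; compound exposure lasted 1 hr at 37 C.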

[6] = qHTS assay for small molecule disruptors of the mitochondrial membrane potential (AID 720635)
How it was run: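 HepG2 cells exposed to compound 1 hr at 37C, then Mito-MPS dye 30 min. Ratio read of aggregate (540/590 nm) versus monomer (490/535 nm) fluorescence.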

[7] = qHTS assay to test for compound auto fluorescence at 590 nm (red) in HepG2 cells (AID 720674)
How it was run: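 Seeding: 2,000 HepG2 cells/well, MEM/10% FBS, overnight 37 C. Dosing: compound vs DMSO. Incubation: 1 hr, 37 C, 5% CO2. Read: fluorescence 540 ex/590 em, Rose Bengal sodium as red reference.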

[8] = qHTS assay to test for compound auto fluorescence at 535 nm (green) in HepG2 cells (AID 720675)
[9] = qHTS assay to test for compound auto fluorescence at 590 nm (red) in HEK293 cells (AID 720679)
How it was run: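 Each well held 2,000 HEK293 cells in medium containing 10% dialyzed FBS. Following 4-5 hr attachment at 37C, 23 nL test compound or DMSO was added; plates sat overnight, and red fluorescence (540/590nm) was recorded.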

[10] = qHTS assay to test for compound auto fluorescence at 535 nm (green) in HEK293 cells (AID 720680)
[11] = qHTS assay to test for compound auto fluorescence at 460 nm (blue) in HEK293 cell free culture (AID 720681)
How it was run: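 Compounds were added to cell-free DMEM with 10% FBS and fluorescence read directly. The blue channel used 405 nm excitation and 460 nm emission, with triamterene as the reference fluorophore.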

[12] = qHTS assay to test for compound auto fluorescence at 535 nm (green) in HEK293 cell free culture (AID 720682)
How it was run: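 Fluorescein serves as the green reference fluorophore; each compound's intrinsic emission at 535 nm (excitation 485 nm) is reported as an equivalent amount of that dye, measured in serum-containing DMEM without cells.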

[13] = qHTS assay to test for compound auto fluorescence at 590 nm (red) in HEK293 cell free culture (AID 720683)
How it was run: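 Cell-free wells of DMEM with 10% FBS received compound, and intrinsic fluorescence was read at excitation/emission 540/590 nm. Values expressed as equivalence to Rose Bengal sodium.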

[14] = qHTS assay to test for compound auto fluorescence at 590 nm (red) in HepG2 cell free culture (AID 720684)
How it was run: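 Rose Bengal sodium served as the reference for red signal. Test compounds were dispensed into serum-containing MEM (10% FBS) without cells, and plates were read at 540/590 nm.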

[15] = qHTS assay to test for compound auto fluorescence at 460 nm (blue) in HepG2 cell free culture (AID 720685)
How it was run: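 Cell-free plates of MEM plus 10% FBS received 23 nL compound or DMSO vehicle; blue-channel (405/460 nm) intensity scored against triamterene as reference fluorophore.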

[16] = qHTS assay to test for compound auto fluorescence at 535 nm (green) in HepG2 cell free culture (AID 720686)
[17] = qHTS assay to test for compound auto fluorescence at 460 nm (blue) in HepG2 cells (AID 720687)
How it was run: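 HepG2 cells in MEM with 10% FBS, attached overnight at 37 C, were exposed to compound or DMSO for 1 hr at 37 C, 5% CO2. Blue fluorescence was read at 405/460 nm, with triamterene as reference fluorophore.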

[18] = target: Glucocorticoid receptor (Homo sapiens) (UniProt P04150); assay: qHTS assay to identify small molecule agonists of the glucocorticoid receptor (GR) signaling pathway (AID 720691; active means well fitted activation curve with a large enough effect in the signal ratio in the repeat runs, not every such curve was filed as active; the % refers to the signal ratio)
How it was run: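 Cells: GR-bla HeLa, endogenous GR with stably integrated GRE-beta-lactamase reporter. Treatment 18 h, 37 C, compounds delivered in DMSO. Detection via LiveBLAzer B/G FRET substrate, 2 h RT, fluorescence intensity.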

[19] = target: Glucocorticoid receptor (Homo sapiens) (UniProt P04150); assay: qHTS assay to identify small molecule antagonists of the glucocorticoid receptor (GR) signaling pathway (AID 720692; active means well fitted inhibition curve with a large enough effect in the signal ratio in the repeat runs, not every such curve was filed as active; the % refers to the signal ratio)
How it was run: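 Quantitative HTS in antagonist format: HeLa cells expressing endogenous GR and a stably integrated GRE-bla reporter, stimulated with 5 nM dexamethasone (final) alongside test compounds for 18 h.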

[20] = qHTS assay to identify small molecule antagonists of the glucocorticoid receptor (GR) signaling pathway - cell viability counter screen (AID 720693); further: nearly all actives have a fitted effect of over 55% in size
[21] = qHTS assay for identifying genotoxic compounds that show differential cytotoxicity against isogenic chicken DT40 cell lines with known DNA damage response pathways - wild type cell line (AID 743012); further: nearly all actives have a fitted effect of over 60% in size
How it was run: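 Luminescent ATP viability signal (CellTiter-Glo, 30 min RT) recorded after wild type DT40 cells were incubated with compounds for 40 h at 37 C/5% CO2.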

[22] = qHTS assay for identifying genotoxic compounds that show differential cytotoxicity against isogenic chicken DT40 cell lines with known DNA damage response pathways - Rev3 mutant cell line (AID 743014); further: nearly all actives have a fitted effect of over 55% in size
[23] = qHTS assay for identifying genotoxic compounds that show differential cytotoxicity against isogenic chicken DT40 cell lines with known DNA damage response pathways - Rad54/Ku70 mutant cell line (AID 743015); further: nearly all actives have a fitted effect of over 60% in size

Measured: Potency

Sequence of Glucocorticoid receptor (Homo sapiens) (P04150 whole entry, looked up): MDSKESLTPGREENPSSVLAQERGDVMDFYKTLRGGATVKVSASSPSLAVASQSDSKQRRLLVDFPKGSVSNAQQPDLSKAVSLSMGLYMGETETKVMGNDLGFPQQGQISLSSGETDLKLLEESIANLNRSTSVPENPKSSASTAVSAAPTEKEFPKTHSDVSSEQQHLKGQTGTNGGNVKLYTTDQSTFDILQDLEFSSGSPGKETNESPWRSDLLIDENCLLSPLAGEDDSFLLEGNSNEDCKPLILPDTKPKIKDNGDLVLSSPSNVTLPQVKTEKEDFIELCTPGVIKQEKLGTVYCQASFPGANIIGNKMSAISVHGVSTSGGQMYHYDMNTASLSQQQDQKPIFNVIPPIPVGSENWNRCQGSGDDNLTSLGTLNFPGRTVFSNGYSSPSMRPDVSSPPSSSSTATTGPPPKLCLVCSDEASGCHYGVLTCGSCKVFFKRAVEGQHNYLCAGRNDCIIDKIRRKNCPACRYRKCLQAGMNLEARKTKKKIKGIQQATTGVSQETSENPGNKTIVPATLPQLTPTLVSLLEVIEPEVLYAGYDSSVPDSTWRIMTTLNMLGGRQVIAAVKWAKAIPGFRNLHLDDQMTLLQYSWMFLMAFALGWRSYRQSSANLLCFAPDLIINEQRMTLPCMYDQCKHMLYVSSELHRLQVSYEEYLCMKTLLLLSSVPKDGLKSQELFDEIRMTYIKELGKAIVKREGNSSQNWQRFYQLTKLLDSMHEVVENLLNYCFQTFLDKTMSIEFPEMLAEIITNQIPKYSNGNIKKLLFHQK

CCCN1CCC[C@H](c2cccc(O)c2)C1
inactive: [1] | [2] | [3] | [4] | [5] | [6] | [7] | [8] | [9] | [10] | [11] | [12] | [13] | [14] | [15] | [16] | [17] | [18] | [19] | [20] | [21] | [22] | [23]
